Measurements from PubChem BioAssay (NCI).
About 79,000 compounds went through this panel and 15% of them were active in at least one assay; those are over-represented in the sample as a whole. Rule as the data show it: active = growth inhibition above about 70%; inactive = the rest.

What was measured:
[1] = NCI Yeast Anticancer Drug Screen. Data for the rad50 strain (AID 155);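 also: 0% = growth of vehicle-only cultures of the same strain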; conditions: S. cerevisiae rad50 strain growth inhibition; at 50.0 µM; stronger effect = higher value
In short: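 Inhibition values express reduced yeast growth in compound-treated cultures relative to vehicle-treated controls.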

[2] = NCI Yeast Anticancer Drug Screen. Data for the mec2-1 strain (AID 157); conditions: S. cerevisiae mec2-1 strain, at 50.0 µM, stronger effect = higher value
In short: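 Readout is yeast growth inhibition, normalised to vehicle-treated controls, in the mec2-1 strain exposed to compound.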

[3] = NCI Yeast Anticancer Drug Screen. Data for the sgs1 mgt1 strain (AID 161);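 also: 0% = growth of cultures given vehicle only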; conditions: S. cerevisiae sgs1 mgt1 strain, at 50.0 µM, stronger effect = higher value
In short: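 This yeast growth screen uses a strain with defined DNA-repair lesions; compound-treated growth is compared with vehicle-treated growth.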

[4] = NCI Yeast Anticancer Drug Screen. Data for the cln2 rad14 strain (AID 165);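 also: 0% = growth equal to vehicle treated cultures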; conditions: S. cerevisiae cln2 rad14 strain, at 50.0 µM, stronger effect = higher value
In short: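 Relative to vehicle controls, growth inhibition of compound-treated cln2 rad14 yeast was recorded.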

[5] = NCI Yeast Anticancer Drug Screen. Data for the bub3 strain (AID 167); conditions: S. cerevisiae bub3 mutant strain, at 50.0 µM, stronger effect = higher value
In short: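 Steps: expose the mutant yeast strain to compound; grow alongside vehicle-treated cultures; measure growth; express inhibition against the vehicle cultures.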

[6] = NCI Yeast Anticancer Drug Screen. Data for the mlh1 rad18 strain (AID 175); conditions: S. cerevisiae mlh1 rad18 strain growth inhibition; at 50.0 µM; stronger effect = higher value
In short: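 Test agents were incubated with a yeast strain of defined genotype (DNA damage repair defect). Inhibition of growth was derived by comparison with vehicle-exposed cultures.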

Measured: growth inhibition

CC1CNC(=S)O1 (configuration not stated)
inactive: [1] -18.2% | [2] -15.5% | [3] 5.05% | [4] -7.05% | [5] -32.1% | [6] -16.7%

O=C(O)c1nn(-c2ccccc2)c2c1CSc1ccccc1-2
inactive: [1] 35.5% | [2] 34.2% | [3] 25.6% | [4] 27.2% | [5] 16.9% | [6] 13.2%

NC(=O)Nc1ccc2[nH]c(=O)c3ccccc3c2c1
inactive: [1] 7.4% | [2] -3.35% | [3] 17.2% | [4] 0.6% | [5] -7.15% | [6] 1.45%

COC(=O)C(C)c1cc2ccccc2[nH]1 (configuration not stated)
inactive: [1] -8% | [2] -8.65% | [3] 0.9% | [4] -11.4% | [5] -46.7% | [6] 0.75%

C/C=C(/C(=O)NC(N)=O)C(C)C
inactive: [1] -3.65% | [2] 3.15% | [3] -20.1% | [4] -48.3% | [5] -2.55% | [6] -2.85%

O=C1OC(c2ccccc2)=C/C1=C/c1ccc(Cl)cc1
inactive: [1] -1.2% | [2] -17.6% | [3] -6.65% | [4] -6.2% | [5] -7.3% | [6] -8.3%

Nc1nc2c([nH]c(=O)n2C2OC(CO)C(O)C2O)c(=O)n1N (configuration not stated)
inactive: [1] 16.1% | [2] 6.2% | [3] 18.8% | [4] -13% | [5] 9.95% | [6] 5.2%

CCn1c(O)c(C=Nc2ccccc2)s/c1=N/Nc1nc(C)cs1
inactive: [1] -45.3% | [2] -55.2% | [3] -25% | [4] -14.1% | [5] -26.7% | [6] -27.5%

Cc1ccccc1NC(=O)/C(C#N)=N\Nc1nc[nH]c1C(N)=O
inactive: [1] -33.7% | [2] -22.6% | [3] -11.8% | [4] 6.2% | [5] -45.9% | [6] 13.1%

Cc1cccc(-n2cccc2)c1
inactive: [1] -1.6% | [2] -13.8% | [3] 4.8% | [4] -10.7% | [5] -16.3% | [6] 4.75%

CCCC(C)C(=O)OC1CCCCC1 (configuration not stated)
inactive: [1] 9.35% | [2] 1.3% | [3] -0.85% | [4] -21.4% | [5] 7.6% | [6] 3%

O=C(C[n+]1ccccc1Cc1ccccc1)c1ccccc1
inactive: [1] -6.6% | [2] -4.2% | [3] -14% | [4] -11.6% | [5] -11.4% | [6] -17.9%

COc1ccc(OC)c2c(Nc3ccc(S(=O)(=O)O)c4cc(S(=O)(=O)O)cc(S(=O)(=O)O)c34)cc(C)nc12
inactive: [1] 2.5% | [2] -6.4% | [3] 9.25% | [4] 3.1% | [5] 6.8% | [6] 10.9%

O=C(OCc1ccccc1)C1(N2CN(C3(C(=O)OCc4ccccc4)CCCC3)CN(C3(C(=O)OCc4ccccc4)CCCC3)C2)CCCC1
inactive: [1] -8.05% | [2] -5.7% | [3] 2.25% | [4] 16.9% | [5] 13.5% | [6] 2.15%

CCN(CC)C(=O)c1cc2c(cc1[N+](=O)[O-])OCO2
inactive: [1] -0.6% | [2] -15.4% | [3] 3.65% | [4] -45.8% | [5] 1.25% | [6] -18.4%

O=C(O)c1c2c(nc3ccccc13)CCC2
inactive: [1] 2.55% | [2] -9.75% | [3] 6.35% | [4] -14.5% | [5] 12.2% | [6] -8.4%

CC(=O)NNc1nc(C)c(C(/C=C/c2ccc(/C=C/C(=N\NC(=O)c3ccncc3)c3sc(NNC(C)=O)nc3C)cc2)=N/NC(=O)c2ccncc2)s1
inactive: [1] -16.6% | [2] -7.35% | [3] -8.95% | [4] 12.7% | [5] 1.4% | [6] -13.3%

CSCNC(=S)Nc1ccc(Cl)c(Cl)c1
inactive: [1] 59.2% | [2] 45% | [3] 35% | [4] 23.4% | [5] 53% | [6] 61.3%

CCOC(=O)Cc1csc(N=Nc2c(O)[nH]c3ccccc23)n1
inactive: [1] -2.55% | [2] -12.8% | [3] 10.6% | [4] 7.9% | [5] 5.85% | [6] 17.6%

CCOC(=O)C(C(C)=O)C(NO)C(Cl)(Cl)Cl (configuration not stated)
inactive: [1] 5.4% | [2] 13.6% | [3] 3.4% | [4] 17.1% | [5] 2.2% | [6] -3.05%

CC1c2c(cc(=O)n(Cc3ccccc3)c2O)C(=O)N1Cc1ccccc1 (configuration not stated)
inactive: [1] -12.6% | [2] 16.9% | [3] 3.85% | [4] 4.75% | [5] -23.6% | [6] 8.85%

COC(=O)/C(N=Nc1cccc(C)c1)=C(\C)O
inactive: [1] 8.65% | [2] 5.65% | [3] 5.3% | [4] 19.9% | [5] 9.8% | [6] -2.7%

CC(C)OCCOCCO
inactive: [1] 7.65% | [2] -10.5% | [3] -4.85% | [4] -24.9% | [5] 10.1% | [6] -1.2%

COC(=O)NC(c1ccccc1)C(C)I (configuration not stated)
inactive: [1] 7.3% | [2] -0.6% | [3] -2.85% | [4] -9.65% | [5] 3.25% | [6] 12.3%

CC1(C)OC(=O)C(=Cc2ccc(C#N)cc2)C(=O)O1
inactive: [1] 19% | [2] 9.6% | [3] 15.4% | [4] 11.8% | [5] 28.6% | [6] 22.8%

O=CN(c1ccccc1)c1ccccc1
inactive: [1] 3.8% | [2] -2.4% | [3] -2.7% | [4] -15.4% | [5] -4.55% | [6] -23.6%

CCOC(=O)c1cccc(C(=O)OCC)n1
inactive: [1] 4.75% | [2] -2.35% | [3] 11.8% | [4] -1.65% | [5] 18.7% | [6] -14.6%

N#CC(/C(CCCC(=O)Nc1cccc([N+](=O)[O-])c1)=N/NC(=O)c1cc2ccccc2cc1O)c1ccccc1 (configuration not stated)
inactive: [1] 41.4% | [2] 41.4% | [3] -17.2% | [4] 9.4% | [5] 36.8% | [6] 38%

CCC/C(=N/NC(N)=O)c1ccco1
inactive: [1] -2.85% | [2] -1.55% | [3] -8.15% | [4] -2.25% | [5] -1.7% | [6] -0.3%

Cc1nc(C)c(N2CCN(Cc3ccccc3)CC2)c(=O)[nH]1
inactive: [1] 8.65% | [2] 2.5% | [3] -45.1% | [4] 13% | [5] 17.4% | [6] -52.9%

COc1cc(C2c3cc4c(cc3OC(N3CCNCC3)C2C)OCO4)cc(OC)c1OC (configuration not stated)
inactive: [1] -17.5% | [2] -42.8% | [3] -27.8% | [4] -22.7% | [5] -3.6% | [6] -27.5%

CCOC(=O)C1OC1(C)c1ccc(Cl)cc1 (configuration not stated)
inactive: [1] 6.1% | [2] 3.8% | [3] -0.7% | [4] 5.25% | [5] -5.8% | [6] 0.6%

O=C(c1ccccc1)C1(Br)CCCCC1
inactive: [1] -2.1% | [2] 11.7% | [3] 19.8% | [4] -8.8% | [5] 15% | [6] 15.9%

CCOc1ccc(CC(=O)Nc2cc([N+](=O)[O-])ccc2NCCN(CC)CC)cc1
inactive: [1] -18.2% | [2] -10.4% | [3] -8.6% | [4] -53.8% | [5] 0.2% | [6] -3.85%

CCOC(=O)C(C)(C(=O)OCC)C(C)Cc1cccc2ccccc12 (configuration not stated)
inactive: [1] -12.6% | [2] 0.95% | [3] -4.45% | [4] -31.4% | [5] -7.15% | [6] -3.6%

NCCSCCC(=O)O
inactive: [1] -0.25% | [2] -12.1% | [3] -36.9% | [4] 7.3% | [5] -28.4% | [6] -22.6%

Nc1ccc(F)cc1
inactive: [1] -22.1% | [2] -1.5% | [3] -15.4% | [4] -19.6% | [5] -3.05% | [6] -31.9%

Cc1cc(=O)n2c(n1)Nc1ccccc1C2
inactive: [1] 22.5% | [2] -26% | [3] 2.75% | [4] 1.65% | [5] 46.4% | [6] 6.8%

CCc1cccc(CC)c1N(C(C)=O)C(C)=O
inactive: [1] 8.55% | [2] -1.3% | [3] -11.7% | [4] -8.85% | [5] 19.2% | [6] 3.2%

Cc1ccc(S(=O)(=O)N2CCC(C(=O)N3CCCC3)(c3cccc(C)c3)CC2)cc1
inactive: [1] -55.5% | [2] -35.4% | [3] -46.4% | [4] 0.1% | [5] -38.5% | [6] -43.1%

CC(=O)OCC1OC(n2cc([N+](=O)[O-])c(=O)[nH]c2=O)C(OC(C)=O)C(OC(C)=O)C1OC(C)=O (configuration not stated)
inactive: [1] -12.8% | [2] 9.9% | [3] -8.65% | [4] -20% | [5] 12.8% | [6] -35.1%

c1ccc(CSc2nn[nH]n2)cc1
inactive: [1] -5.3% | [2] -8.1% | [3] -0.8% | [4] -9.65% | [5] -2.45% | [6] -4.95%
